Our source for the morphology score and SARS-CoV-2 infection rate values is the supplement of paper PMC13380429.

Assay [1] concerns Vero E6 infected with SARS-CoV-2. As to the kind of experiment: morphology score (similarity to uninfected cells); higher = more like uninfected cells. The following applies: 24 h.
For assay [2] the test system is unchanged. As to the kind of experiment: SARS-CoV-2 infection rate relative to infected DMSO; higher = more infection, active = 60 or less. As to conditions: 24 h.

In assay [1], `CC(C)(C)NCc1cc(Nc2ccnc3cc(Cl)ccc23)c2c(c1O)CCCC2` [naphthoquine-phosphate] (10 µM) displayed a morphology score of 0.103. Also, the SARS-CoV-2 infection rate in assay [2] is 109% (inactive).
On the same counts, the results for `COc1ccccc1C(=O)Nc1cccc(NC(=O)c2cccc(C)c2)c1` (10 µM) are 0.257 and 96.5% (inactive).
For `O=C(NC1CCNCC1)c1n[nH]cc1NC(=O)c1c(Cl)cccc1Cl` (10 µM) the same measures were -0.285 and 109% (inactive).
For `Cn1c(=O)[nH]c2ncn(C)c2c1=O` [paraxanthine] (10 µM) the same measures were 0.141 and 110% (inactive).
With `Cc1cc(OCc2nc(-c3ccccc3Cl)cs2)ccc1OCC(=O)O` [GPR120-modulator-1] (10 µM), in assay [1], the morphology score is -0.0706. Also, the SARS-CoV-2 infection rate in assay [2] is 100% (inactive).
In assay [1], `O=c1ncccn1[C@@H]1O[C@H](CO)[C@@H](O)[C@H]1O` [zebularine] (10 µM) yielded a morphology score of 0.0754. Further, in assay [2], the SARS-CoV-2 infection rate was 104% (inactive).
Consider `COc1cccc2cc(-c3nc([C@H]4CC[C@H](C(=O)O)CC4)n4ncnc(N)c34)[nH]c12` (0.833333 µM), for which, in assay [1], the morphology score came out at 0.174. In assay [2], the SARS-CoV-2 infection rate is 112% (inactive).
In assay [1], `N#C/C(=C1/SC[C@@H](c2ccc(Cl)cc2Cl)S1)n1ccnc1` [luliconazole] (10 µM) came in with a morphology score of 0.0257. In addition, the SARS-CoV-2 infection rate in assay [2] is 104% (inactive).
On the same counts, the results for `CCS(=O)(=O)N(Cc1cccnc1)c1cccc(-c2ccc(C#N)cc2)c1` (10 µM) are 0.372 and 87% (inactive).
On the same counts, the results for `O=C(O)CCCC[C@@H]1CCSS1` [thioctic-acid] (10 µM) are 0.0028 and 106% (inactive).
For `CC1OC2(CS1)CN1CCC2CC1` (stereo unspecified) [cevimeline] (10 µM) the same measures were 0.0787 and 98% (inactive).
Turning to `c1ccc2cc(C3=NCCN3)ncc2c1` (10 µM), the morphology score in assay [1] stood at 0.119. The SARS-CoV-2 infection rate in assay [2] is 102% (inactive).
As for `Nc1nc(-c2nn(Cc3ccccc3F)c3ncccc23)ncc1C1CC1` (0.833333 µM), the morphology score in assay [1] is -0.057. Further, in assay [2], the SARS-CoV-2 infection rate was 102% (inactive).
Turning to `CCOC(=O)N1CCC(=C2c3ccc(Cl)cc3CCc3cccnc32)CC1` [loratadine] (10 µM), in assay [1], the morphology score amounted to 0.221. Further, the SARS-CoV-2 infection rate in assay [2] is 90% (inactive).
`CSCC1CN(/N=C/c2ccc([N+](=O)[O-])o2)C(=O)O1` (stereo unspecified) [inimur] (10 µM) came in with a morphology score in assay [1] of 0.187. In assay [2], the SARS-CoV-2 infection rate was 92% (inactive).
For `C[C@H]1CNCCCN1S(=O)(=O)c1cccc2cncc(F)c12` [ripasudil] (10 µM) the same measures were 0.438 and 112% (inactive).
On the same counts, the results for `CCCCN(CCCC)CC(O)c1cc(Cl)cc2c1-c1ccc(Cl)cc1/C2=C/c1ccc(Cl)cc1` (stereo unspecified) [lumefantrine] (10 µM) are 0.15 and 91.5% (inactive).
On the same counts, the results for `Cc1csc(S(=O)(=O)N(CC(C)C)c2cc3c(cc2OCc2ccc(C(=O)O)cc2)CCC3)n1` (10 µM) are -0.0439 and 107% (inactive).
Consider `C[C@]12CCC(=O)C=C1CC[C@@H]1[C@@H]2C(=O)C[C@]2(C)C(=O)CC[C@@H]12` [adrenosterone] (10 µM), for which the morphology score in assay [1] was -0.109. Besides, the SARS-CoV-2 infection rate in assay [2] was 97.5% (inactive).
Turning to `O=C(O)CN1C(=O)c2cccc3cccc(c23)C1=O` [alrestatin] (10 µM), the morphology score in assay [1] was determined as 0.0519. The SARS-CoV-2 infection rate in assay [2] is 106% (inactive).
For `Fc1cc(F)c2c(c1)[C@H]1C=CC[C@H]1C(c1cccnc1)N2` (stereo partly specified) [Golgicide A] (0.833333 µM), in assay [1], the morphology score amounted to 0.281. In addition, the SARS-CoV-2 infection rate in assay [2] is 104% (inactive).
For `Cc1cnc(C(=O)N[C@H]2CCCCC/C=C\[C@@H]3C[C@@]3(C(=O)NS(=O)(=O)C3CC3)NC(=O)[C@@H]3C[C@@H](Oc4nc5ccccc5c5ccccc45)CN3C2=O)cn1` [paritaprevir] (10 µM) the same measures were 0.303 and 98% (inactive).
On the same counts, the results for `COc1cc(C#N)ccc1S(=O)(=O)Nc1ccc2c(c1)cc(C)c(=O)n2C` (10 µM) are 0.0143 and 102% (inactive).
In turn, `C[C@]12CCC(=O)C=C1CC[C@@H]1[C@@H]2CC[C@@]2(C)[C@H]1CC[C@]2(O)C(=O)CO` [cortodoxone] (10 µM) displayed a morphology score in assay [1] of 0.0341. Besides, the SARS-CoV-2 infection rate in assay [2] was 98% (inactive).
On the same counts, the results for `Cc1ccc(C(=O)Cn2c3c(sc2=N)CCCC3)cc1` [pifithrin-alpha] (10 µM) are -0.224 and 108% (inactive).
In turn, `Ic1cncc(OC[C@@H]2CCN2)c1` (10 µM) returned a morphology score in assay [1] of 0.114. In addition, the SARS-CoV-2 infection rate in assay [2] was 101% (inactive).
With `COc1ccc(S(=O)(=O)N(C(C)=O)c2ccccc2/C=C/c2cc[n+]([O-])cc2)cc1` (10 µM), the morphology score in assay [1] is -0.108. Moreover, the SARS-CoV-2 infection rate in assay [2] was 93.5% (inactive).
On the same counts, the results for `N[C@@H]1CONC1=O` [cycloserine-(D)] (10 µM) are 0.0631 and 92.5% (inactive).
For `CN(C)CCC(c1ccccc1)c1ccccn1` (stereo unspecified) [pheniramine] (10 µM) the same measures were -0.131 and 110% (inactive).
On the same counts, the results for `CC=CC1=C(C(=O)O)N2C(=O)[C@@H](NC(=O)[C@H](N)c3ccc(O)cc3)[C@H]2SC1` (mixture of isomers) [cefprozil] (10 µM) are 0.273 and 99% (inactive).
On to `c1ccc(C2CN3CCSC3=N2)cc1` (stereo unspecified) [tetramisole] (10 µM), for which, in assay [1], the morphology score is 0.191. In assay [2], the SARS-CoV-2 infection rate was 104% (inactive).
In assay [1], `Cc1nc2c([nH]1)-c1ccccc1N(C(=O)c1ccc(NC(=O)c3ccccc3-c3ccccc3)cc1)CC2` [conivaptan] (10 µM) showed a morphology score of 0.193. In addition, the SARS-CoV-2 infection rate in assay [2] was 107% (inactive).
On the same counts, the results for `O=[N+]([O-])c1ncc[nH]1` [azomycin-(2-nitroimidazole)] (10 µM) are -0.138 and 105% (inactive).
Turning to `COC(=O)C1=CO[C@@H](O)[C@@H]2C(CO)=CC[C@H]12` [genipin] (10 µM), in assay [1], the morphology score came to 0.291. Also, the SARS-CoV-2 infection rate in assay [2] was 112% (inactive).
On the same counts, the results for `CN(C)CC/C=C1/c2ccccc2Sc2ccc(Cl)cc21` [chlorprothixene] (10 µM) are 0.434 and 68.5% (inactive).
Take `CCOc1ccc(NC(=S)N2CCC(C(O)(c3ccccc3)c3ccccc3)CC2)cc1` (10 µM): the morphology score in assay [1] turned out to be 0.267. Besides, the SARS-CoV-2 infection rate in assay [2] was 86.5% (inactive).
In the case of `O=C(O)C1=CO[C@@H](O[C@@H]2O[C@H](CO)[C@@H](O)[C@H](O)[C@H]2O)[C@@H]2C(CO)=CC[C@H]12` [Geniposidic acid] (10 µM), the morphology score in assay [1] was -0.163. Further, the SARS-CoV-2 infection rate in assay [2] is 114% (inactive).
`CN(c1nccc(=O)[nH]1)C1CCN(c2nc3ccccc3n2Cc2ccc(F)cc2)CC1` [mizolastine] (10 µM) showed a morphology score in assay [1] of 0.211. The SARS-CoV-2 infection rate in assay [2] is 106% (inactive).
In the case of `NS(=O)(=O)OC[C@@H]1C[C@@H](n2ccc3c(N[C@H]4CCc5ccccc54)ncnc32)C[C@@H]1O` [pevonedistat] (0.833333 µM), in assay [1], the morphology score was -0.404. Further, the SARS-CoV-2 infection rate in assay [2] is 110% (inactive).
In the case of `Cc1nc2ccccc2n1Cc1ccc(Cl)cc1` [chlormidazole] (10 µM), the morphology score in assay [1] was -0.099. Further, the SARS-CoV-2 infection rate in assay [2] was 118% (inactive).
For `CC(C)COC(=O)c1ccc(N)cc1` [isobutamben] (10 µM) the same measures were 0.0167 and 106% (inactive).
Regarding `CCOc1ccc2nc(SCCN3CCOCC3)[nH]c2c1` [afobazole] (10 µM), the morphology score in assay [1] was -0.0209. Also, the SARS-CoV-2 infection rate in assay [2] is 111% (inactive).
On the same counts, the results for `CCCC(=O)C1(c2ccccc2)CCN(C(=O)[C@@H](Cc2ccc(OC)cc2)NC(=O)[C@@H](N)Cc2cncn2C)CC1` (10 µM) are 0.106 and 98% (inactive).
For `Nc1nc(=O)c2nc(CNc3ccc(C(=O)N[C@@H](CCC(=O)O)C(=O)O)cc3)cnc2[nH]1` [folic-acid] (10 µM) the same measures were 0.207 and 102% (inactive).
For `O=C(Nc1ccc(S(=O)(=O)C(F)(F)F)cc1)C1=CCN(c2ncccc2C(F)(F)F)CC1` (10 µM) the same measures were 0.135 and 108% (inactive).
Take `CCCC1(CCC)CCC2(CCN(CCCN(CC)CC)C2)CC1` [atiprimod] (0.833333 µM): the morphology score in assay [1] turned out to be 0.283. Moreover, the SARS-CoV-2 infection rate in assay [2] is 82.5% (inactive).
`CCCc1cc(=O)[nH]c(=S)[nH]1` [propylthiouracil] (10 µM) came in with a morphology score in assay [1] of 0.00376. In addition, in assay [2], the SARS-CoV-2 infection rate is 104% (inactive).
As for `O=C(CNC(=O)c1cccc(C(F)(F)F)c1)N[C@@H]1CCN(Cc2ccc(Cl)cc2)C1` [teijin-compound-1] (10 µM), the morphology score in assay [1] is -0.116. Also, in assay [2], the SARS-CoV-2 infection rate was 103% (inactive).
